High-throughput results from PubChem BioAssay.
This is a sample that favours compounds with a hit; in the whole collection about 1.3% have one here.
AmpC no deterg – inhibitors of E. coli AmpC beta-lactamase without detergent | P00811 | AmpC nitrocefin hydrolysis, absorbance 480 nm, 0.0001% Triton | Potency, µM (titrated, usually from 57.1 µM), for inactives: at the highest dose activity change, negative = inhibition, hits mostly inhibitors | hit rate 0.52% among 330,000 | AID 485341;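 note: plate controls were no compound for no effect and no enzyme for full effect; nearly all actives have a fitted effect of over 20% in size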
Target sequence (P00811 whole entry, looked up): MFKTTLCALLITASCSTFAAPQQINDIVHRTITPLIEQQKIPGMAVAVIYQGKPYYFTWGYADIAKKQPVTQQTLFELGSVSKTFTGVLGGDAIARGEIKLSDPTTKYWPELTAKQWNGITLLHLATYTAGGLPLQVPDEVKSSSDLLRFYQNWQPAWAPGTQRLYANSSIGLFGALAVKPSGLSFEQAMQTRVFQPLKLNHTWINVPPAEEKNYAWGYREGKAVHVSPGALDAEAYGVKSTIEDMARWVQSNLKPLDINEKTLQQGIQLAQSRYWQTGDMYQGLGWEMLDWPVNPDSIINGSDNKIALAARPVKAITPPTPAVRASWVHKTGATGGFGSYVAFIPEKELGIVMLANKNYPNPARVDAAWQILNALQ
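AmpC (5.3 nM in the dispensed reagent) in 20 mM phosphate pH 7.0 with 0.01% (detergent screen) or 0.0001% Triton X-100 was preincubated with compounds for 15 min at room temperature. Nitrocefin was then added from an 800 uM solution, and hydrolysis was followed at 480 nm.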
Vaccinia mCherry – inhibitors of vaccinia virus infection (mCherry reporter signal) | Potency, µM (highest dose often 36.5 µM), for the others: top-dose activity change, negative = inhibition, actives largely listed as inhibitors | hit rate 0.63% among 310,000 | AID 720579 | Vaccinia virus mCherry reporter infection, fluorescence; calls by dose curve; tested in A549 cells; note: % is set by controls: 0 for no effect and ±100 for the full control effect; nearly all actives have a fitted effect of over 35% in size
VACV Venus inh – vaccinia inhibition (Venus reporter); AID 720580; Vaccinia virus Venus reporter expression, fluorescence; hit rate 0.46% among 330,000; Potency, µM (doses to about 36.5 µM), for inactives: at the top dose activity change, negative = inhibition, hits mostly inhibitors; calls by dose curve; tested in A549 cells; note: % is set by controls: 0 for no effect and ±100 for the full control effect; nearly all actives have a fitted effect of over 30% in size
AMA1-RON2 inh – AMA1-RON2 (P. falciparum) interaction inhibition; AlphaScreen AMA1-biotinylated RON2 peptide binding; Potency, µM (doses to about 58.2 µM), inactives show at the top dose activity change, negative = inhibition, usual class: inhibitors; hit rate 0.2% among 360,000;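 note: 0% = vehicle wells and -100% = peptide control; nearly all actives have a fitted effect of over 45% in size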
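AMA1 (3D7) with his tag at 25 nM final met compounds first, then biotinylated RON2 peptide at 25 nM; detection used donor plus acceptor beads, 10 µg/mL apiece, read by AlphaScreen after 30 min at room temperature.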
SARS PLpro yeast – inhibitors of SARS-CoV papain-like protease in yeast; hit rate 0.19% among 330,000; Potency, µM (top dose mostly 32.9 µM), inactives show at the top dose activity, positive = growth rescue, usual class: activators; AID 485353; S. cerevisiae expressing SARS-CoV PLpro, growth rescue; calls by dose curve; note: 0% is about no effect; nearly all actives have a fitted effect of over 55% in size
AmpC inh detg – AmpC beta-lactamase inhibition with detergent present. P00811. AmpC hydrolysis of nitrocefin, absorbance 480 nm, 0.01% Triton. Potency, µM (series often up to 114 µM), without a hit: top-dose activity change, negative = inhibition, most hits filed as inhibitors. hit rate 0.041% among 370,000;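 note: 0% = no-compound wells and -100% = no-enzyme wells; nearly all actives have a fitted effect of over 25% in size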
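20 mM phosphate pH 7.0 + 0.01% (detergent screen) or 0.0001% Triton X-100; 5.3 nM AmpC reagent; cpd preinc 15 min RT; nitrocefin (800 uM stock) to start; A480 q20 s × 4 min; Activity was normalised to no-enzyme and no-compound control wells.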
* hit, by the source's call; [ ] = another dose, or the depositor's remark. Unless noted, calls come from the whole dose curve; as a rule, active = well fitted curve in the direction sought with a large enough effect; inconclusive = small, poorly fitted or top-dose-only effect, or another doubt; inactive = no such curve, though single readings can be large; an effect the other way counts as inactive or inconclusive. Potency is the fitted concentration of half-maximal effect.

What do the screens show for `CC(=O)NCCCNC(=S)NCCCN(Cc1ccc(Cl)cc1)c1ccc(Br)cn1`?
Vaccinia mCherry: inconclusive; VACV Venus inh: 11µM*

Results for CC1Nc2ncnc(N3CCN(c4ccccc4)CC3)c2N(Cc2ccc(Br)cc2)C1=O (stereo not given) ?
AmpC no deterg: 158%; Vaccinia mCherry: 7.1µM*; VACV Venus inh: inconclusive; AMA1-RON2 inh: -20%; SARS PLpro yeast: -9%; AmpC inh detg: -5%

Results for CC1=C(CO)C(=O)OC([C@@H](C)C2CC[C@H]3C4C[C@H]5O[C@]56[C@@H](O)C=CC(=O)[C@]6(C)C4CC[C@]23C)C1 (stereo not given in full) ?
AmpC no deterg: 96%; Vaccinia mCherry: 10µM*; VACV Venus inh: inconclusive; AMA1-RON2 inh: -8%; SARS PLpro yeast: 1%; AmpC inh detg: 2%

Results for C=C1CCC[C@]2(C)C[C@H]3OC(=O)C(CNCC(OC)OC)[C@H]3CC12 (stereo not given in full) ?
AmpC no deterg: 35%; Vaccinia mCherry: 4.5µM*; VACV Venus inh: inconclusive; AMA1-RON2 inh: 0%; SARS PLpro yeast: -1%; AmpC inh detg: -13%

Results for CCCC(=O)N1CCN(c2ccc(NC(=O)c3ccc([N+](=O)[O-])o3)cc2Cl)CC1 ?
AmpC no deterg: -21%; Vaccinia mCherry: 10µM*; VACV Venus inh: inconclusive; AMA1-RON2 inh: -5%; SARS PLpro yeast: -23%; AmpC inh detg: 0%

What do the screens show for `O=C(Cn1cc2ccccc2n1)N1CCOc2ccc(C(O)C3CCCCC3)cc2C1` (stereo not given)?
Vaccinia mCherry: -21%; VACV Venus inh: -8%

What do the screens show for `N#C/C(=C\c1c(Cl)cccc1Cl)c1nc2ccccc2[nH]1`?
AmpC no deterg: 11µM*; Vaccinia mCherry: -26%; VACV Venus inh: -23%; AMA1-RON2 inh: 21%; SARS PLpro yeast: -7%; AmpC inh detg: -4%

How did COc1ccc2ccc3c(c2c1)N=CC1(O3)N(C)c2ccccc2C1(C)C (stereo not given) do in these assays?
AmpC no deterg: -42%; Vaccinia mCherry: -13%; VACV Venus inh: -3%; AMA1-RON2 inh: -14%; SARS PLpro yeast: -96%; AmpC inh detg: inconclusive

Results for Cc1cc(C)c(NC(=O)CSc2nc(=O)[nH]c3c2CCCC3)c(C)c1 ?
Vaccinia mCherry: -11%[7.34 µM]; VACV Venus inh: -4%[7.34 µM]; AmpC inh detg: 2%

Results for COc1ccc(/C=C(\C#N)C(=O)OCC(=O)NCc2ccccc2OC)cc1 ?
AmpC no deterg: 32µM*; Vaccinia mCherry: -14%; VACV Venus inh: 6%; AMA1-RON2 inh: -5%; SARS PLpro yeast: -13%; AmpC inh detg: inconclusive

How did Cc1ccc2c(=O)cc(C(=O)N(Cc3ccc(N(C)C)cc3)C3CCS(=O)(=O)C3)oc2c1 (stereo not given) do in these assays?
Vaccinia mCherry: -5%; VACV Venus inh: -4%; AmpC inh detg: 5%

Results for CCN1C(=O)[C@H]2[C@@H](c3ccc(OC)cc3)N3C(=O)CN(CCOC)C(=O)[C@@]3(C)[C@H]2C1=O ?
AmpC no deterg: -13%; Vaccinia mCherry: inactive; VACV Venus inh: -4%; AMA1-RON2 inh: -3%; SARS PLpro yeast: -8%; AmpC inh detg: -6%

Results for CC(C)CCNC(=O)c1ccc2c(c1)N(Cc1ccccc1)C(=O)CS2=O (stereo not given) ?
AmpC no deterg: inconclusive; Vaccinia mCherry: -8%; VACV Venus inh: -8%; AMA1-RON2 inh: -2%; SARS PLpro yeast: -2%; AmpC inh detg: inconclusive

What do the screens show for `Cc1cc(-c2csc(N)n2)c(C)n1C`?
AmpC no deterg: 19%; VACV Venus inh: -8%; AMA1-RON2 inh: 28µM*; SARS PLpro yeast: 0%; AmpC inh detg: -3%

How did Cc1cc(C)nc(/N=C2\NC(=O)CC(C(=O)O)N2c2ccc(Cl)cc2)n1 (stereo not given) do in these assays?
AmpC no deterg: 8.9µM*; Vaccinia mCherry: inactive; VACV Venus inh: 2%; AMA1-RON2 inh: -5%; SARS PLpro yeast: 4%; AmpC inh detg: inconclusive

How did COC(=O)c1ccccc1-c1cc(C)cc2c1OC(CNC(=O)c1cnc(C)cn1)C2 (stereo not given) do in these assays?
Vaccinia mCherry: 3%; VACV Venus inh: 14%

What do the screens show for `O=C(NCc1ccccc1F)C(=O)NCC1CCCN1S(=O)(=O)c1ccccc1` (stereo not given)?
AmpC no deterg: 35µM*; Vaccinia mCherry: -29%; VACV Venus inh: -2%; AMA1-RON2 inh: -3%; SARS PLpro yeast: 2%; AmpC inh detg: inconclusive

Results for COc1ccccc1-c1ccnc(-n2ncc(C(=O)NCCc3ccccn3)c2C)n1 ?
Vaccinia mCherry: inconclusive; VACV Venus inh: -15%

Results for CN(C)c1ccc(-c2csc(C(O)c3ccc(F)cc3)n2)cc1 (stereo not given) ?
Vaccinia mCherry: inactive; VACV Venus inh: -5%; AMA1-RON2 inh: inconclusive

Results for COc1ccccc1C1CN(Cc2cccc(OCCO)c2)Cc2ccccc2O1 (stereo not given) ?
Vaccinia mCherry: inactive; VACV Venus inh: -12%

What do the screens show for `O=C(CCS(=O)(=O)c1ccc(Br)cc1)Nc1cc(F)ccc1F`?
AmpC no deterg: -22%; Vaccinia mCherry: 11µM*; VACV Venus inh: inconclusive; AMA1-RON2 inh: -4%; SARS PLpro yeast: -6%; AmpC inh detg: 0%

What do the screens show for `C[C@H](OC(=O)c1[nH]cnc1C(=O)N1CCN(C(=O)OC(C)(C)C)CC1)c1ccccc1`?
AmpC no deterg: 70%; Vaccinia mCherry: -7%; VACV Venus inh: -19%; AMA1-RON2 inh: -1%; SARS PLpro yeast: -4%

Results for O=C(C#Cc1ccccc1)c1ccco1 ?
AmpC no deterg: -35%; Vaccinia mCherry: 10µM*; VACV Venus inh: 13µM*; AMA1-RON2 inh: -5%; SARS PLpro yeast: -66%; AmpC inh detg: inconclusive

Results for Cc1ccc(OCC(=O)Nc2ccc3nc(SCc4ccccc4)sc3c2)cc1 ?
Vaccinia mCherry: -14%; VACV Venus inh: -13%; AmpC inh detg: 4%

What do the screens show for `NC(Cc1cc(O)c(O)cc1O)C(=O)O` (stereo not given)?
AmpC no deterg: 7.1µM*; Vaccinia mCherry: -6%; VACV Venus inh: -11%; SARS PLpro yeast: 1%; AmpC inh detg: 50µM*

Results for CCOC(=O)CCCCC(=O)c1[nH]c(=O)[nH]c1C[n+]1ccccc1 ?
AmpC no deterg: -14%; SARS PLpro yeast: 1%; AmpC inh detg: 2%

How did CO[C@H]1[C@H](NC(=O)c2ccsc2)c2ccccc2C12CCN(Cc1c(O)ccc3ccccc13)CC2 do in these assays?
Vaccinia mCherry: -11%; VACV Venus inh: 4%

How did C[C@]12c3[nH]c4cc(-c5ccco5)ccc4c3CCN1C(=O)[C@@H](CC(=O)NCC13CC4CC(CC(C4)C1)C3)C[C@@H]2C(=O)N1CCOCC1 do in these assays?
AmpC no deterg: 149%; Vaccinia mCherry: inconclusive; VACV Venus inh: 10µM*; AMA1-RON2 inh: inconclusive; SARS PLpro yeast: 9%

Results for Cc1cc(CC(C)CC(C)(C)C)n(O)c(=O)c1 (stereo not given) ?
Vaccinia mCherry: 1µM*; VACV Venus inh: inconclusive
